Results filed as inconclusive are left out. A call without a number means that no potency is given here. Calls of active or inactive are those of the source. Calls come from the whole dose curve; as a rule, active = well fitted curve in the direction sought with a large enough effect; inconclusive = small, poorly fitted or top-dose-only effect, or another doubt; inactive = no such curve, though single readings can be large; an effect the other way counts as inactive or inconclusive. Non-standard residues stand in square brackets, D forms with d. Residues, ends and D or L forms follow the SMILES beside them. *: point of attachment. Sta = CC(C)C[C@H](N)[C@@H](O)CC(=O)O; Isovaleryl = CC(C)CC(=O)*
Columns and labels:
[1] = qHTS Screen of the MIPE 4.0 Collection Against Ewings Sarcoma (TC32) (AID 1259256); note: nearly all actives have a fitted effect of over 45% in size; note: potency is the fitted concentration of half-maximal effect
How it was run: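 Dose series incubated 48 h with cells in RPMI plus 5% FBS, glutamine and penicillin/streptomycin; cell viability then quantified via CellTiter-Glo.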

[2] = qHTS assay to identify small molecule inhibitors of chordoma cells - UCH-1 (AID 1259355); note: nearly all actives have a fitted effect of over 55% in size; note: potency is the fitted concentration of half-maximal effect; series mostly up to about 46 µM
How it was run: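 Cells (800/well) were seeded and left overnight at 37 C, 5% CO2, then treated with drugs at 15 concentrations plus a combination mix of auranofin, camptothecin, doxorubicin, rubitecan and topotecan. Viability after 48hr was read by CellTiter-Glo luminescence.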

[3] = qHTS assay to identify small molecule inhibitors of chordoma cells - UCH-2 (AID 1259356); note: potency is the fitted concentration of half-maximal effect
[4] = Identifying Small Molecule Inhibitors of Pancreatic Cancer Stem Cells (SN12C, Adherent) (AID 1259358);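 note: cell survival measured after 48 h of compound exposure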
How it was run: (§1)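 Endpoint: ATP-based luminescence, 48 h drug exposure. Bortezomib at 9.2 uM final as full-kill control; DMSO vehicle as negative control; activity normalized between vehicle and cell-free wells.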

[5] = Identifying Small Molecule Inhibitors of Pancreatic Cancer Stem Cells (SN12C, Spheroid) (AID 1259360); details: Potency: SN12C spheroid viability
How it was run: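 Pre-formed 14-day tumor spheroids or adherent cells dosed and incubated 48 h, 37C, 5% CO2. Viability assessed by CellTiter-Glo.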

[6] = P-glycoprotein substrates identified in KB-3-1 adenocarcinoma cell line, qHTS therapeutic library screen (AID 1346986); note: nearly all actives have a fitted effect of over 60% in size
How it was run: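 KB-3-1 parental and colchicine-selected P-gp-overexpressing KB-8-5-11 cells (colchicine omitted during assay), 500 cells/well, dosed in dose-response for 72 h at 37 °C; CellTiter-Glo luminescence. Cytotoxic: curve class -1.1 to -2.4, max response >50%, AC50 < 10 uM.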

[7] = Identifying Small Molecule Inhibitors of Pancreatic Cancer Stem Cells (A278, Adherent) (AID 1259361);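 note: viability read after 48 h compound exposure; nearly all actives have a fitted effect of over 35% in size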
How it was run: as §1

C[C@]12CCC(=O)C=C1CC[C@@H]1[C@H]2[C@@H](O)C[C@@]2(C)[C@H]1CC[C@]2(O)C(=O)CO
Potency [1]: inactive
Potency [2]: inactive
Potency [3]: inactive

Nc1cccc2c1CN(C1CCC(=O)NC1=O)C2=O (stereo not given)
Potency [1]: inactive
Potency [2]: inactive
Potency [3]: inactive
Potency [4]: inactive
Potency [5]: inactive

CCN(CC)C(=S)SSC(=S)N(CC)CC
Potency [1]: inactive
Potency [2]: inactive
Potency [3]: inactive

COc1ccc(C2(C#N)CCC(C(=O)O)CC2)cc1OC1CCCC1 (stereo not given)
Potency [1]: inactive
Potency [2]: inactive
Potency [3]: inactive

COCCCOc1ccnc(CS(=O)c2nc3ccccc3[nH]2)c1C (stereo not given)
Potency [1]: 8.33 µM (active)
Potency [2]: inactive
Potency [3]: inactive
Potency [6]: inactive

CC1(C)NC(=O)N(c2ccc([N+](=O)[O-])c(C(F)(F)F)c2)C1=O
Potency [1]: inactive
Potency [2]: inactive
Potency [3]: inactive

CC(C)[N+]1(C)[C@@H]2CC[C@H]1CC(OC(=O)C(CO)c1ccccc1)C2 (stereo not given in full)
Potency [1]: inactive
Potency [2]: inactive
Potency [3]: inactive

CNC[C@@H](O)[C@@H](O)[C@H](O)[C@H](O)CO
Potency [1]: inactive
Potency [2]: inactive
Potency [3]: inactive

c1ccc2[nH]c(-c3cscn3)nc2c1
Potency [1]: inactive
Potency [2]: inactive
Potency [3]: inactive

CCCCC(CC)COC(=O)C(C#N)=C(c1ccccc1)c1ccccc1 (stereo not given)
Potency [1]: inactive
Potency [2]: inactive
Potency [3]: inactive
Potency [6]: inactive

Cc1cc(=O)oc2cc(O)ccc12
Potency [1]: inactive
Potency [2]: inactive
Potency [3]: inactive

CC(C)(S)[C@@H](N)C(=O)O
Potency [1]: inactive
Potency [2]: inactive
Potency [3]: inactive

COc1ccc2cc([C@H](C)C(=O)O)ccc2c1
Potency [1]: inactive
Potency [2]: inactive
Potency [3]: inactive

CCOC(=O)c1c(C)n(C)c2ccc(O)cc12
Potency [1]: inactive
Potency [2]: inactive
Potency [3]: inactive

CC(C)CC(=O)N[C@H](C(=O)N[C@H](C(=O)N[C@@H](CC(C)C)[C@@H](O)CC(=O)N[C@@H](C)C(=O)N[C@@H](CC(C)C)[C@@H](O)CC(=O)O)C(C)C)C(C)C (Isovaleryl-VV[Sta]A[Sta]-OH)
Potency [1]: inactive
Potency [2]: inactive
Potency [3]: inactive

O=c1oc2cc(O)ccc2s1
Potency [1]: 20.9 µM (active)
Potency [2]: inactive
Potency [3]: inactive

Cc1cc(=O)c2c(O)c3c(O)cc(=O)c4c3c3c(cc(O)c1c23)C(C)(C)C=4O
Potency [1]: inactive
Potency [2]: 6.31 µM (active)
Potency [3]: 6.51 µM (active)

COc1c(O)cc2c(c1O)[C@@H]1O[C@H](CO)[C@@H](O)[C@H](O)[C@H]1OC2=O
Potency [1]: inactive
Potency [2]: inactive
Potency [3]: inactive

C=C(c1ccc(C(=O)O)cc1)c1cc2c(cc1C)C(C)(C)CCC2(C)C
Potency [1]: inactive
Potency [2]: inactive
Potency [3]: inactive

CN(C)C(=O)COC(=O)Cc1ccc(OC(=O)c2ccc(N=C(N)N)cc2)cc1
Potency [1]: 0.0469 µM (active)
Potency [2]: inactive
Potency [3]: inactive

O=C(OC1C[C@H]2CC[C@@H](C1)[N+]21CCCC1)C(O)(c1ccccc1)c1ccccc1 (stereo not given in full)
Potency [1]: inactive
Potency [2]: inactive
Potency [3]: inactive

NS(=O)(=O)c1cc(C(=O)O)c(NCc2ccco2)cc1Cl
Potency [1]: inactive
Potency [2]: inactive
Potency [3]: inactive

Nc1ccc(S(N)(=O)=O)cc1
Potency [1]: inactive
Potency [2]: inactive
Potency [3]: inactive

CCOC(=O)C1=C[C@@H](OC(CC)CC)[C@H](NC(C)=O)[C@@H](N)C1
Potency [1]: inactive
Potency [2]: inactive
Potency [3]: inactive

CCN(CCO)CCCC(C)Nc1ccnc2cc(Cl)ccc12 (stereo not given)
Potency [1]: 23.5 µM (active)
Potency [2]: inactive
Potency [3]: inactive
Potency [4]: inactive
IC50 (viability decrease) [7]: inactive

Cc1nc2n(c(=O)c1CCN1CCC(c3noc4cc(F)ccc34)CC1)CCCC2
Potency [1]: inactive
Potency [2]: inactive
Potency [3]: inactive

O=C(CS(=O)Cc1ccco1)NCC=CCOc1cc(CN2CCCCC2)ccn1 (stereo not given)
Potency [1]: inactive
Potency [2]: inactive
Potency [3]: inactive

O=P(O)(O)C(O)(Cn1ccnc1)P(=O)(O)O
Potency [1]: inactive
Potency [2]: inactive
Potency [3]: inactive

COc1c2occc2cc2ccc(=O)oc12
Potency [1]: 3.32 µM (active)
Potency [2]: inactive
Potency [3]: inactive

CC[C@]1(O)C[C@H]2CN(CCc3c([nH]c4ccccc34)[C@@](C(=O)OC)(c3cc4c(cc3OC)N(C=O)[C@H]3[C@@](O)(C(=O)OC)[C@H](OC(C)=O)[C@]5(CC)C=CCN6CC[C@]43[C@@H]65)C2)C1
Potency [1]: inactive
Potency [2]: 0.224 µM (active)
Potency [3]: inactive

O=C(O)c1cccc(-c2noc(-c3ccccc3F)n2)c1
Potency [1]: inactive
Potency [2]: inactive
Potency [3]: inactive

O=C(O)c1cn(-c2ccc(F)cc2)c2cc(N3CCNCC3)c(F)cc2c1=O
Potency [1]: inactive
Potency [2]: inactive
Potency [3]: inactive

O=C(O)c1cc(=O)c2c(OCC(O)COc3cccc4oc(C(=O)O)cc(=O)c34)cccc2o1
Potency [1]: inactive
Potency [2]: inactive
Potency [3]: inactive

CC(S)C(=O)NCC(=O)O (stereo not given)
Potency [1]: inactive
Potency [2]: inactive
Potency [3]: inactive

Nc1cc(C(Cl)=C(Cl)Cl)c(S(N)(=O)=O)cc1S(N)(=O)=O
Potency [1]: inactive
Potency [2]: inactive
Potency [3]: inactive

Nc1nc(Cl)nc2c1ncn2[C@H]1C[C@H](O)[C@@H](CO)O1
Potency [1]: 0.296 µM (active)
Potency [2]: inactive
Potency [3]: inactive
IC50 (viability decrease) [7]: 0.0959 µM (active)

O=C1c2ccccc2-c2n[nH]c3cccc1c23
Potency [1]: 18.7 µM (active)
Potency [2]: inactive
Potency [3]: inactive

Cc1c(C(=O)NN2CCCCC2)nn(-c2ccc(Cl)cc2Cl)c1-c1ccc(Cl)cc1
Potency [1]: 26.4 µM (active)
Potency [3]: inactive

From PubChem BioAssay (NCATS)
